The values below come from PubChem BioAssay AID1259418 (Broad Institute, 2018).

Screen size: about 3,400 compounds; about 840 (25%) were called active. Not shown: some 11% with an inconclusive outcome. The list is a sample of the results. Potency and affinity values are given separately. A number with no mark means an inactive call.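 How the source made its calls: active means fitted half-maximal concentration of signal decrease at or below twice the sample's top tested concentration; inconclusive means flat curve between -70 and -30 percent, or poor fit; inactive means flat within 30 percent, signal rise, or potency above limit.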

The assay is described as follows: inhibitors of Toxoplasma growth in IFN-γ-primed HeLa – cell-based, ME49Luc, luciferase, 72 h, dose response (AID 1259418). The following applies: T. gondii ME49Luc in IFN-y HeLa, hits give low values, -100% = high-dose IFN-γ control wells; at 19.5 µM unless noted.
In the case of `O=C(CC1N=C2c3ccccc3N=C(SCc3cc(=O)n4cc(Cl)ccc4n3)N2C1=O)NCc1ccccc1` (stereo unspecified), the max activity was 8.94%. As to `Cc1ccc(-c2coc(-c3ccc(NC(=O)c4ccco4)cc3)n2)c(C)c1`, the max activity is 11.6%. With `CCOc1ccc(-c2nc(CSc3nc4c(c(=O)[nH]3)CN(C(C)C)CC4)c(C)o2)cc1OC`, the max activity is 21% [at 2.6 µM].

As for `COc1ccc(CNC(=O)CCC2N=C3c4ccccc4N=C(SCc4ccccc4F)N3C2=O)cc1` (stereo unspecified), the max activity was -23.7% [at 0.35 µM]. In the case of `COc1ccc(CNC(=O)CCC2N=C3c4ccccc4N=C(SCc4ccc(Cl)cc4)N3C2=O)cc1` (stereo unspecified) it was -5.19% [at 0.68 µM]; in that of `O=C(CCC1N=C2c3ccccc3N=C(SCc3ccccc3F)N2C1=O)NCCc1ccccc1` (stereo unspecified), 25.3% [at 0.16 µM]. Under `O=C(CCC1N=C2c3ccccc3N=C(SCc3ccccc3F)N2C1=O)NCc1ccc(F)cc1` (stereo unspecified) stands 12.5% [at 1.35 µM]; under `CCc1c(C)sc2c1CCN(Cc1nc(-c3ccccc3Cl)oc1C)C2c1ccccc1` (stereo unspecified), 11.5% [at 10 µM]. Under `CCc1ccc2c(c1)cc(S(=O)(=O)c1ccccc1)c(=O)n2CC(=O)NC(C)CC` (stereo unspecified) stands -8.4%. Take `Cc1ccc(-c2nc(Cn3nnc(-c4nc(-c5ccncc5)no4)c3C)c(C)o2)cc1`: the max activity was 8.58% [at 10 µM]. Under `CCc1c(C)sc2c1CCN(Cc1nc(-c3ccc(OC)cc3OC)oc1C)C2c1ccccc1` (stereo unspecified) stands 15.7%; under `CCc1c(C)sc2c1CCN(Cc1nc(-c3ccccc3C)oc1C)C2c1ccccc1` (stereo unspecified), 25.6% [at 5 µM].

On to `CCC(=O)N1CC(=O)N2[C@H](CO)[C@H](c3ccc(C#CCC(C)C)cc3)[C@H]2C1`, for which the max activity is 9.28% [at 10 µM]. Consider `CCC(=O)N1CC(=O)N2[C@@H](CO)[C@@H](c3ccc(C#CCC(C)C)cc3)[C@@H]2C1`, for which the max activity is 22.8% [at 10 µM].

Turning to `CC(C)CC#Cc1ccc([C@H]2[C@@H](CO)N3C(=O)CN(C(=O)c4cccc(F)c4)C[C@@H]23)cc1`, the max activity was 19.1% [at 10 µM].

Consider `CCC(=O)N1CC(=O)N2[C@@H](CO)[C@H](c3ccc(C#CCC(C)C)cc3)[C@@H]2C1`, for which the max activity was 20.4% [at 10 µM]. In the case of `O=C(c1cccc(F)c1)N1CC(=O)N2[C@@H](CO)[C@H](c3ccc(/C=C/c4ccccc4)cc3)[C@@H]2C1` it was 14.7% [at 5 µM]; in that of `CCc1ccc(CNc2nc(-c3ccc(OC)cc3)nc3ccccc23)cc1`, -7.47% [at 0.16 µM]; in that of `COc1ccccc1NC(=O)N1CCN(Cc2nc(-c3cccc(Cl)c3)oc2C)CC1`, 15.9% [at 1.35 µM]. On to `COc1ccc(NC(=O)Nc2ccc(-c3nc(-c4ccccc4)co3)cc2)cc1OC`, for which the max activity is 91.2%. For `O=C(Cc1cccc(F)c1)N1CCC2(CC1)Nc1ccccc1-n1cccc12`, the max activity is 9.66% [at 10 µM]. Under `COc1cc(NC(=O)Nc2ccc(-c3nc(-c4ccccc4)co3)cc2)cc(OC)c1OC` stands 43.1%.

As for `CCc1ccc2c(c1)cc(S(=O)(=O)c1ccccc1)c(=O)n2CC(=O)N1CCCCC1`, the max activity was 9.02% [at 0.16 µM]. Turning to `CC(c1cc2ccccc2s1)N(O)C(N)=O` (stereo unspecified), the max activity was 22.5%.

As to `Cc1ccc2c(c1)cc(S(=O)(=O)c1ccccc1)c(=O)n2CC(=O)NCc1ccc(F)cc1`, the max activity was 3.98% [at 10 µM]. On to `COc1ccc(-c2nc(Cn3nnc(-c4nc(-c5ccc(Cl)c(F)c5)no4)c3C)c(C)o2)cc1`, for which the max activity was -11.8% [at 10 µM]. As for `CCN1C(=O)CCc2cc(NC(=O)Cc3cccs3)ccc21`, the max activity was -9.98% [at 0.35 µM]. Under `Cc1ccc(-c2coc(-c3ccc(NC(=O)Nc4ccc(C)c(C)c4)cc3)n2)cc1` stands 12% [at 2.6 µM]; under `N#Cc1cccc(C(=O)N2CCC3C2CC(=O)N3Cc2ccncc2)c1` (stereo unspecified), 25.6%. Regarding `CCN1C(=O)CCc2cc(NC(=O)c3cccc(C#N)c3)ccc21`, the max activity is -7.75% [at 0.16 µM]. Consider `Cc1oc(-c2ccccc2)nc1Cn1nnc(-c2nc(-c3cccc(F)c3)no2)c1C`, for which the max activity was 9.95%. Under `COc1ccc2c(c1)NC1(CCN(C(=O)Cc3ccccc3)CC1)c1cccn1-2` stands 5.44% [at 0.35 µM]; under `CCOc1ccc(NC(=O)COc2nc(CC)nc3ccccc23)cc1`, 16% [at 10 µM]. Consider `Cc1ccc(S(=O)(=O)Nc2ccc3c(c2)C(=O)N([C@H](C)CO)C[C@H](C)[C@H](CN(C)Cc2ccc(C(F)(F)F)cc2)O3)cc1`, for which the max activity is 19.4% [at 10 µM]. Under `CCOc1ccc(-c2nc3c(s2)CN(S(=O)(=O)c2ccccc2Cl)CC3)cc1` stands 22.6%; under `O=C(c1cccc(F)c1)N1CCC2(CC1)Nc1ccc(Cl)cc1-n1cccc12`, 9.53% [at 0.68 µM]; under `CCOc1ccccc1NC(=O)CN1CCC2(CC1)N=C(c1ccc(F)cc1)C(=O)N2`, 13%. As for `Cc1nc(CCNC(=O)[C@H]2CCCN2S(=O)(=O)c2cccc(Cl)c2)cs1`, the max activity was -9.1% [at 0.35 µM]. For the compound `CCOc1ccc(-c2nc(CN(c3ccc(OC)cc3)S(=O)(=O)c3ccc(C)cc3)c(C)o2)cc1`, the max activity was 8.75% [at 1.35 µM].

Turning to `Cc1ccc2c(c1C)-n1cccc1C1(CCN(C(=O)Cc3ccccc3)CC1)N2`, the max activity is 4.08% [at 0.68 µM].

Regarding `CCOc1ccc(-c2nc(CN(c3ccc(C)cc3)S(=O)(=O)c3cccs3)c(C)o2)cc1OC`, the max activity is 101% [at 10 µM]. As to `CCOc1ccc(-c2nc(CN(c3ccccc3)S(=O)(=O)c3cccs3)c(C)o2)cc1OC`, the max activity is -33.6% [at 10 µM].

Turning to `COc1ccccc1NC(=O)N1CCc2nc(-c3ccc(OC)c(OC)c3)sc2C1`, the max activity is 6.68% [at 0.16 µM].

Take `C[C@]12CCC3=C4CCC(=O)C=C4CC[C@H]3[C@@H]1CC[C@@]2(O)CC#N`: the max activity was 15.3%.

Turning to `Cc1ccc(N2CCC[C@]3(C(=O)O)CN(CCN(C)C)C[C@H]3C2)nn1`, the max activity is 40.3%. Under `Cc1cccc(N2CCN(C(=O)c3ccc(-c4csc(C5CC5)n4)cc3)CC2)c1C` stands -9.59% [at 0.35 µM].

With `COc1ccc(NC(=O)CN2CCC3(CC2)N=C(c2ccc(C)cc2)C(=O)N3)c(OC)c1`, the max activity was -8.99% [at 5 µM].

With `COc1ccccc1NC(=O)CN1CCC2(CC1)N=C(c1cccc(C)c1)C(=O)N2`, the max activity is 13.7% [at 0.35 µM]. Under `CSc1cccc(NC(=O)CN2CCC3(CC2)N=C(c2cccc(F)c2)C(=O)N3)c1` stands 27.3%; under `Cc1ccc(C2=NC3(CCN(CC(=O)Nc4ccc(Cl)cc4)CC3)NC2=O)cc1`, 19.9% [at 1.35 µM]. On to `COc1ccc(C2=NC3(CCN(CC(=O)Nc4cccc(Cl)c4)CC3)NC2=O)cc1`, for which the max activity was -14.8% [at 2.6 µM].

On to `Cc1ccccc1NC(=O)CN1CCC2(CC1)N=C(c1cccc(Cl)c1)C(=O)N2`, for which the max activity is -14.5%. Take `COc1cccc(NC(=O)CN2CCC3(CC2)N=C(c2cccc(Cl)c2)C(=O)N3)c1`: the max activity was -20.4% [at 0.68 µM].

As to `CSc1cccc(NC(=O)CN2CCC3(CC2)N=C(c2ccc(Cl)cc2)C(=O)N3)c1`, the max activity is -30.9%. As to `COc1cccc(NC(=O)Nc2ccc(-c3nc(-c4cc(C)ccc4C)co3)cc2)c1`, the max activity is 10.1% [at 0.16 µM]. For the compound `CN(C)CCO[C@@H]1CN(C(=O)Cc2ccsc2)[C@H]2CCCO[C@@H]12`, the max activity is 38.7%. Under `Cc1cccc(NC(=O)CN2CCC3(CC2)N=C(c2ccc(Cl)cc2)C(=O)N3)c1` stands 17.4%; under `Cc1[nH]c2ccccc2c1C(=O)C(=O)NC1CC(=O)N(c2cccc(F)c2)C1` (stereo unspecified), 13.3% [at 0.35 µM]; under `COc1ccc(C)cc1Nc1nc(-c2ccc(Cl)cc2)nc2ccccc12`, -11.5% [at 2.6 µM]. In the case of `Clc1ccc(-c2nc(N3CCc4ccccc43)c3ccccc3n2)cc1` it was -11.3%; in that of `COc1ccc2c(c1)NC1(CCN(C(=O)c3ccc(C)c(C)c3)CC1)c1cccn1-2`, -9.14% [at 2.6 µM]. Under `CCc1ccc(NC(=O)N2CCN(Cc3nc(-c4ccccc4C)oc3C)CC2)cc1` stands 20.1% [at 0.16 µM]; under `Cc1oc(-c2ccccc2)nc1Cn1nnc(-c2nc(-c3ccc(F)c(Br)c3)no2)c1C`, 9.89%; under `COc1cccc(NC(=O)CN2CCC3(CC2)N=C(c2ccc(Cl)cc2)C(=O)N3)c1`, -17.6% [at 1.35 µM]. Turning to `COc1ccc(-c2nc(NCc3ccc(F)cc3)c3ccccc3n2)cc1`, the max activity is 18.6% [at 1.35 µM]. With `COc1ccc(-c2nc(NCC3CCN(Cc4ccccc4F)CC3)c3ccccc3n2)cc1`, the max activity was -29.4%. On to `Cc1cccc(CN2CCC(CNc3nc(-c4ccc(Cl)cc4)nc4ccccc34)CC2)c1`, for which the max activity was -45.1% [at 0.35 µM]. Under `COc1ccc(-c2nc(NCc3ccc(C)cc3)c3ccccc3n2)cc1` stands -20.6% [at 5 µM]. For `COc1ccc(-c2nc(NCC3CCN(Cc4ccc(Cl)cc4)CC3)c3ccccc3n2)cc1`, the max activity was 14.4% [at 2.6 µM]. In the case of `CSc1ccc(-c2noc(-c3nnn(Cc4nc(-c5ccc(C)cc5)oc4C)c3C)n2)cc1`, the max activity was 4.87%. `COc1cc(C(=O)N2CCC3(CC2)Nc2ccc(C)c(C)c2-n2cccc23)cc(OC)c1OC`: the max activity was 7.01% [at 0.16 µM].

For `N#C[C@H]1N[C@@H](CO)[C@H]1c1ccc(C#CC2CCCCC2)cc1`, the max activity is 49.7%. In the case of `Cc1cccc(-c2ccc(C3[C@H]4CNC[C@@H]3N4Cc3cccc(F)c3)cc2)c1` (stereo partly specified) it was 19.8%; in that of `Fc1cccc(-c2ccc(C3[C@H]4CNC[C@@H]3N4Cc3cncnc3)cc2)c1` (stereo partly specified), 50.5%; in that of `COc1cccc(S(=O)(=O)N2CC[C@@H]3[C@H]2c2cc(C#Cc4cccnc4)ccc2N[C@@H]3CO)c1`, 31.2% [at 5 µM]. In the case of `O=C(C1CCOCC1)N1CC(=O)N2[C@@H](CO)[C@@H](c3ccc(C#CC4CCCCC4)cc3)[C@@H]2C1` it was 25.9% [at 10 µM].
